This note sets out measurements from PubChem BioAssay AID361 (National Center for Advancing Translational Sciences (NCATS), 2006).

In all, about 51,000 compounds went through this assay and about 600 (1.2%) were called active. Inconclusive results (about 2%) are left out. The list comes from a sample in which actives are over-represented; it also holds similar structures and randomly drawn compounds. Values without a mark were called inactive. Cut-off read from the data, not from the text of the source: active = potency below about 11 µM; inconclusive = mostly about 12 µM to 25 µM; inactive = weaker than that;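 the screen sought inhibitors and activators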.
Potency is the fitted concentration of half-maximal effect.

For the assay, the system named is pyruvate kinase (Bacillus stearothermophilus). Nature of the assay: Pyruvate Kinase. Particulars: purified pyruvate kinase, luminescence ATP production; ribose 5-phosphate activator present at AC10. The protocol:
Pyruvate kinase (partially purified from Bacillus stearothermophilus) was assayed for its ability to generate ATP from ADP using phosphoenolpyruvate (PEP) as a substrate. ATP generation was detected in a coupled reaction by luciferase-mediated luminescence, an ATP-dependent process. Pyruvate kinase substrates, PEP and ADP, were present in the assay at Km and […]-fold below Km respectively. The enzyme was assayed at an intermediate level of activity to screen for inhibitors and activators. In addition, ribose 5 phosphate, a positive modulator of pyruvate kinase, was included in the assay at AC10 in order to identify possible potentiators.
NCGC Assay Protocol Summary:
Three uL of substrate mix (final concentration, 50 mM imidazole pH 7.2, 50 mM KCl, 7 mM MgCl2, 2 mM PEP, 0.1 mM ADP, 0.7 nM ribose 5 phosphate, 0.01% Tween 20, 0.05% BSA) was dispensed into 1536 well plates. 23 nL of compound were delivered by a pin tool and 1 uL of enzyme mix (final concentration, 10 nM pyruvate kinase, 50 mM imidazole pH 7.2, 0.05% BSA) was added. After centrifugation at 1000 rpm for less than a minute, plates were incubated at room temperature for 2 hours. Three uL of detection and kinase stop mix (PKLight, Cambrex) was added, the plates centrifuged, and luminescence read by a ViewLux (Perkin Elmer) at 5 second exposure/plate. Data were normalized to the controls for AC100 stimulation (5 uM ribose 5 phosphate) and to AC100 inhibition (110 uM luteolin).
For `O=C(CSc1nnc(-c2cccs2)n1-c1ccccc1)N1CCN(C(=O)c2ccco2)CC1`, the Potency was > 57 µM.

On to `COc1ccc(-c2cc3ccc(OCc4nn[nH]n4)cc3oc2=O)cc1`, for which the Potency was 5.08 µM (active).

With `Cn1c(=O)c2c(n(Cc3ccccc3)c1=O)NC(=O)C2CC(=O)N1CCc2ccccc2C1` (stereo unspecified), the Potency was > 57 µM.

`Cc1ccc(Cc2nc(-c3cccc(C)c3)no2)cc1`: the Potency is > 57 µM.

Regarding `Cc1ccc2nc(NCCCNC(=O)c3cnccn3)c(C#N)cc2c1`, the Potency is > 57 µM.

Turning to `N#CCCN(CCC#N)c1nnc(-c2ccccc2)s1`, the Potency was > 25.6 µM.

Consider `CC(C(=O)O)N1C(=O)c2cccc3cccc1c23` (stereo unspecified), for which the Potency was 36.6 µM.

On to `CC(C)n1c(SCC(=O)Nc2ccccc2N2CCCCC2)nc2c1c(=O)n(C)c(=O)n2C`, for which the Potency is > 57 µM.

Take `Cc1cc(C)c2c(c1)cc(C)c1nnc(SCC(=O)Nc3cc(C)on3)n12`: the Potency was > 57 µM.

Consider `N#Cc1c2c(c(N3CCN(CCO)CC3)n3c1nc1ccccc13)CCCC2`, for which the Potency was > 57 µM.

With `CC1Cn2c(nnc2-c2cccs2)S1` (stereo unspecified), the Potency was > 57 µM.

Turning to `Cn1c(-c2ccco2)nc2cc3ccccc3cc21`, the Potency is 0.493 µM (active).

As for `COc1ccc2oc(=O)c(C(=O)O)cc2c1`, the Potency is > 57 µM.

In the case of `NC(=O)COc1ccc2c3c(c(=O)oc2c1)CCCCC3`, the Potency is > 57 µM.

`COc1ccc(C(=O)N(Cc2ccc(N(C)C)cc2)C2CCS(=O)(=O)C2)cc1` (stereo unspecified): the Potency was > 57 µM.

On to `COc1ccc(-c2cc3n(n2)CCc2nc4ccccc4n2-3)cc1`, for which the Potency is 1.66 µM (active).

For `c1ccc(-c2oc3ncnc(N4CCOCC4)c3c2-c2ccccc2)cc1`, the Potency was > 57 µM.

In the case of `CC(NCCO)C(=O)C12CC3CC(CC(C3)C1)C2` (stereo unspecified), the Potency is > 57 µM.

As to `CN(CCc1ccccn1)S(=O)(=O)c1ccc2c3c(cccc13)C(=O)N2`, the Potency is > 57 µM.

As for `Cc1cccc(-n2ncc3c(N4CCc5ccccc54)ncnc32)c1`, the Potency is > 57 µM.

Take `COC(=O)c1ccc2c(c1)S(=O)(=O)NC(=NCCCN1CCOCC1)S2`: the Potency is > 57 µM.

`CCc1ccccc1NC(=O)CSc1nnc([C@@H](NC(=O)OC(C)(C)C)C(C)CC)o1` (stereo partly specified): the Potency was > 57 µM.

Consider `CSc1ccc(Cl)c(C(=O)OCC(=O)N2CC(C)OC(C)C2)c1` (stereo unspecified), for which the Potency was > 57 µM.

As to `COc1ccc2[nH]c(=O)c(-c3noc(-c4ccc(F)cc4)n3)cc2c1`, the Potency is > 57 µM.

On to `COC(=O)c1[nH]c2ccccc2c1NS(=O)(=O)c1ccc(OC)cc1OC`, for which the Potency was > 57 µM.

In the case of `COc1ccc(CCNC(=O)CN2CCC(n3nnc4cc(F)ccc43)CC2)cc1OC`, the Potency was > 57 µM.

For the compound `C=CCn1c(COc2ccccc2)nnc1SCC(=O)NCC(=O)OCC`, the Potency was > 57 µM.

Consider `COc1ccccc1C(=O)Oc1ccc(N2C(=O)CCC2=O)cc1`, for which the Potency is > 57 µM.

With `COC(=O)C(CC(=O)Nc1cc(C)ccc1C)Nc1ccccc1OC` (stereo unspecified), the Potency is > 57 µM.

Consider `C=CCn1c(=S)[nH]c2nc3c(cc2c1=O)COC(C)(C)C3`, for which the Potency was > 25.6 µM.

As for `O=C(OC1CCOC1=O)c1ccc(-c2nc3ccccc3s2)s1` (stereo unspecified), the Potency is 4.84 µM (active).

Turning to `Cc1cc(C(F)(F)F)c(C#N)c(SCC(=O)NC2CC2)n1`, the Potency was > 25.6 µM.

Take `COc1ccc(N(Cc2cc3cc(OC)ccc3[nH]c2=O)S(C)(=O)=O)cc1`: the Potency is 7.73 µM (active).

Consider `CCC(=O)Nc1ccc(C(=O)Nc2ccc3c(c2)C(=O)N(CC2CCCO2)C3=O)cc1` (stereo unspecified), for which the Potency was > 57 µM.

As for `Fc1ccc2nc(N3CCCCC3)sc2c1`, the Potency is 41.1 µM.

Consider `O=C(Oc1ccc(-c2nc(-c3ccccn3)no2)cc1)c1ccccc1`, for which the Potency was 6.85 µM (active).

Consider `COC(=O)CCSc1nccn1Cc1ccccc1`, for which the Potency is > 57 µM.

Turning to `C=CCc1cccc2cc(C(=O)N3CCN(C(=O)OCC)CC3)c(=O)oc12`, the Potency is > 57 µM.

For `CCCCNc1nc2ccccc2nc1NS(=O)(=O)c1cccs1`, the Potency was > 57 µM.

As to `CC(C(=O)N1CCOCC1)N1c2cccc3cccc(c23)S1(=O)=O` (stereo unspecified), the Potency was 1.8 µM (active).

In the case of `COc1ccc(CNC(=O)c2cc3c(=O)n4ccccc4nc3n(CC3CCCO3)c2=N)cc1` (stereo unspecified), the Potency is > 57 µM.

On to `Cc1cc(NC(=O)CSc2nnc(-c3ccc(Cl)s3)o2)no1`, for which the Potency is > 57 µM.

With `CCc1cc2c(=O)c(-c3ccon3)c(N)oc2cc1OC`, the Potency is 4.26 µM (active).

With `Cc1nnc(SCC(N)=O)n1CC1CCCO1` (stereo unspecified), the Potency was > 57 µM.

`O=C(Oc1ccccc1)c1ccc2nccnc2c1`: the Potency was > 57 µM.

In the case of `O=C(O)CCCC(=O)Nc1ccccc1-n1ccnc1`, the Potency is > 57 µM.

Take `O=C(NCc1ccccc1)C1C(=O)N(Cc2ccccc2)C(=O)C1C1(O)CCCC1` (stereo unspecified): the Potency was > 25.6 µM.

Turning to `CCn1c(CSc2nncn2-c2ccc(OC)cc2)nc2cc(S(=O)(=O)N(C)C)ccc21`, the Potency is > 57 µM.

For the compound `COc1ccccc1CNCc1cccs1`, the Potency is > 57 µM.

On to `Cn1c(=O)n(CCc2ccccc2)c(=O)c2c1nc1n2CCCN1c1ccccc1`, for which the Potency is > 57 µM.

Take `CCCOc1ccc(CN(CCO)CCO)cc1C(=O)OC`: the Potency was > 57 µM.

In the case of `Cc1nn(Cc2ccccc2)c(Cl)c1C(=O)OC1CCOC1=O` (stereo unspecified), the Potency is > 57 µM.

For `Cc1nn2c3cc(N4CCOCC4)ccc3nc2c2ccccc12`, the Potency was 2.65 µM (active).

`COc1ccc(-c2nc(-c3ccccc3)no2)c(OC)c1`: the Potency was 0.55 µM (active).

Turning to `CCOC(=O)c1sc(NC(=O)c2cc(S(=O)(=O)N3CCOCC3)ccc2C)nc1C`, the Potency is > 57 µM.

As for `Cc1cc(C)c2nc(SCCC#N)nc(C)c2c1`, the Potency was 48.9 µM.

For `C=CCN(CC=C)C(=O)CN1C(=O)c2ccccc2C1=O`, the Potency is > 57 µM.

Consider `Cc1ncc(CC(=O)n2cc(C(=O)c3cc(Cl)ccc3O)cn2)s1`, for which the Potency was > 57 µM.

`CCOC(=O)c1cc2c(n(-c3ccc(C)cc3)c1=O)CCCC2=O`: the Potency is > 57 µM.

As for `O=C(CN1CCN(c2ccccn2)CC1)NCc1cccs1`, the Potency was > 57 µM.

As to `CCN(CC)c1ccc2oc(=O)c(C)nc2c1`, the Potency is > 57 µM.

Regarding `CCOc1nc(-c2ccc(OC)cc2)ccc1-c1noc(-c2cc(OC)c(OC)c(OC)c2)n1`, the Potency is > 57 µM.

As to `COC(=O)c1ccc(Oc2nc(NC(C)C)nc(SC)n2)cc1`, the Potency is > 57 µM.

In the case of `N#Cc1nc(Cc2ccccc2)oc1NCCc1ccccc1`, the Potency was > 57 µM.

`Cc1noc(C)c1C(=O)OCC(=O)/C=C1\N(C)c2ccccc2C1(C)C`: the Potency was > 57 µM.

Turning to `CCOc1cc(-c2nc3cc(C)ccn3c2NCC2CCCO2)ccc1O` (stereo unspecified), the Potency is > 57 µM.

For `Cc1ccc(-c2c3c(=O)n(C)c(=O)n(C)c3cn2-c2ccccc2O)cc1`, the Potency is > 57 µM.

In the case of `CN1CCN(c2ccc(NC(=O)COc3ccc(Cl)cc3Cl)cc2)CC1`, the Potency was > 57 µM.

For the compound `CC(C)(O)C#Cc1ccc(C(=O)N2CCC(C(N)=O)(N3CCCCC3)CC2)cc1`, the Potency is > 57 µM.

For the compound `COc1ccc2nc(NC(=O)c3ccc(Br)s3)sc2c1`, the Potency is > 11.4 µM.

In the case of `c1c2c(cc3sc(N4CCCCC4)nc13)OCCO2`, the Potency was 1.52 µM (active).

For `Cc1ccccc1-n1c(SCC(=O)NCc2cccs2)nnc1-c1ccncc1`, the Potency was > 57 µM.

Turning to `Cc1cc(Cl)c(S(=O)(=O)NCc2cccnc2)cc1OCC(N)=O`, the Potency is > 57 µM.

Take `CCCCC(=O)N(c1ccc(OC)cc1)C1C=CS(=O)(=O)C1` (stereo unspecified): the Potency is > 57 µM.

Consider `COc1ccccc1N=C1SC(C)CN1C(=O)C1CCC1` (stereo unspecified), for which the Potency is > 57 µM.

Regarding `CCCn1c(C(O)c2cc(OC)ccc2OC)nc2ccccc21` (stereo unspecified), the Potency is > 57 µM.

In the case of `CCN(Cc1cc2cc(C)ccc2[nH]c1=O)S(=O)(=O)c1ccccc1`, the Potency was > 57 µM.

As for `Cn1c(C(=O)NCCN2CCc3ccccc3C2)cc2c(=O)[nH]c3ccccc3c21`, the Potency was 9.21 µM (active).

For the compound `COc1cc(OC)cc(C(=O)Nc2ncc3c(n2)CC(C)(C)CC3=O)c1`, the Potency is > 57 µM.

Consider `COc1ccc(OC)c(NC(=O)CN2CCN(C(=O)c3ccco3)CC2)c1`, for which the Potency was > 57 µM.

With `Cc1ccc(C(=O)NCC2CCCO2)o1` (stereo unspecified), the Potency is > 57 µM.

`Fc1ccccc1OCCCCn1cncn1`: the Potency is > 57 µM.

In the case of `CCC(C)NC(=O)N[C@@H](CCSC)C(=O)O` (stereo partly specified), the Potency is > 57 µM.

For `O=C(Nn1cc(C(=O)N2CCN(c3ccccc3F)CC2)c2ccccc2c1=O)c1cnccn1`, the Potency was > 57 µM.

Take `Cc1ccc(NC(=O)CS(=O)CC(=O)N(c2ccccc2)C(C)C(=O)NC2CCCC2)cc1` (stereo unspecified): the Potency is > 57 µM.

For the compound `CN1CCN(S(=O)(=O)c2ccc(NC(=O)c3ccco3)cc2)CC1`, the Potency is > 57 µM.

As for `CCOC(=O)c1sc2nc(CSCC(=O)OCc3ccc(C(=O)OC)o3)[nH]c(=O)c2c1C`, the Potency was > 57 µM.

Consider `Cc1cccc(-c2noc(-c3ccc(F)cc3)n2)c1`, for which the Potency was 10.4 µM (active).

For `Brc1cccc(-c2nnc3n2CCC3)c1`, the Potency is > 57 µM.

Regarding `COC(=O)CNC(=O)c1ccc2c(c1)S(=O)(=O)c1ccccc1C2=O`, the Potency is > 57 µM.

With `CCCCc1cc(=O)oc2cc(C)cc(OCc3nn[nH]n3)c12`, the Potency is > 57 µM.

Consider `c1coc(-c2nc3nc4ccccc4n3nc2-c2ccco2)c1`, for which the Potency is > 57 µM.

As to `CCN(CC)S(=O)(=O)c1ccc2nc(CSc3nnnn3-c3ccc(O)cc3)[nH]c2c1`, the Potency was > 57 µM.

Consider `CCCCN(C)C(=O)C1CCN(Cc2ccccn2)CC1`, for which the Potency was > 57 µM.

`Clc1ccc(CSc2nnc([C@@H]3CCCN3)o2)cc1`: the Potency was > 57 µM.

As to `CN(C(=O)CSc1nnnn1-c1ccccc1)C1CCCCC1`, the Potency is > 57 µM.
